Experiment in all cases: NCI-60 one-dose screen, 48 h (100 = growth as untreated, 0 = no growth, -100 = all killed)
One test relates to SK-MEL-2 melanoma. Particulars: 10 µM unless noted.
For the next test, the system named is EKVX NSCLC. Particulars: 10 µM unless noted.
The next test relates to SN12C renal. The conditions noted are these: 10 µM unless noted.
Another test has as its system UO-31 renal. Particulars: 10 µM unless noted.
The subject of the next test is ACHN renal. Particulars: 10 µM unless noted.
The test system of the next test is CAKI-1 renal. Particulars: 10 µM.
Another test deals with A498 renal. The conditions noted are these: 10 µM unless noted.
For the next test, the system named is CCRF-CEM leukemia. The conditions noted are these: 10 µM unless noted.
Another test has as its system MOLT-4 leukemia. The conditions noted are these: 10 µM unless noted.
For another test, the system named is SR leukemia. The conditions noted are these: 10 µM unless noted.
A further test relates to RPMI-8226 leukemia. The conditions noted are these: 10 µM unless noted.
Another test concerns OVCAR-8 ovarian. The conditions noted are these: 10 µM unless noted.
The next test concerns OVCAR-5 ovarian. Particulars: 10 µM unless noted.
The test system of the next test is OVCAR-4 ovarian. Particulars: 10 µM unless noted.
For a further test, the system named is SK-OV-3 ovarian. Particulars: 10 µM unless noted.
For a further test, the system named is IGROV1 ovarian. Particulars: 10 µM unless noted.
Another test concerns OVCAR-3 ovarian. Particulars: 10 µM unless noted.
A further test concerns HS 578T breast. Particulars: 10 µM unless noted.
For the next test, the system named is NCI/ADR-RES ovarian. The conditions noted are these: 10 µM unless noted.
A further test relates to TK-10 renal. Particulars: 10 µM unless noted.

Molecules are shown by their SMILES. Compounds without any hit were thinned out: in the full panel of roughly 83,000, 20% have a hit.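 Step 1: grow cells in 96-well plates. Step 2: add test compound at a single concentration. Step 3: incubate 48 h. Step 4: record percent growth.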 Unmarked numbers belong to inactive results. Active and inactive are the calls of the source. Rule for the calls: active = growth percent below 10; inactive = the rest.

With `CN(CCNCc1ccccn1)CCNCc1ccccn1`, the growth with SK-MEL-2 melanoma is -2.1% (active); in the test on EKVX NSCLC it was 23.8%; in the test on SN12C renal, 27.9%; in the test with UO-31 renal, -11.8% (active); with ACHN renal, 0.79% (active); in the test on CAKI-1 renal, -42% (active). Moreover, the growth in the test on A498 renal is -91.9% (active); in the test on CCRF-CEM leukemia it was 10.7%; with MOLT-4 leukemia it was 1.98% (active); with SR leukemia, 9.92% (active); with RPMI-8226 leukemia it was 18.9%; in the test with OVCAR-8 ovarian, 13.5%. In addition, the growth in the test on OVCAR-5 ovarian was -1.39% (active); with OVCAR-4 ovarian it was -17.3% (active); in the test with SK-OV-3 ovarian, -23% (active); in the test on IGROV1 ovarian, 26.9%; in the test on OVCAR-3 ovarian, -37.1% (active); with HS 578T breast, 48.9%. The growth in the test on NCI/ADR-RES ovarian is 4.32% (active).

In the case of `Cc1ccc[n+](CC(=O)c2cccc3ccccc23)c1`, the growth in the test with SK-MEL-2 melanoma is 106%; in the test with EKVX NSCLC, 95.9%; in the test with SN12C renal it was 102%; in the test on UO-31 renal, 89.5%; in the test on ACHN renal, 103%; in the test on CAKI-1 renal, 100%. The growth with A498 renal was 90%; in the test with CCRF-CEM leukemia it was 101%; with MOLT-4 leukemia it was 98%; with SR leukemia, 112%; in the test on RPMI-8226 leukemia it was 101%; in the test on OVCAR-8 ovarian, 114%. Also, the growth was 98.6% in the test with OVCAR-5 ovarian; 103% in the test with OVCAR-4 ovarian; 96.9% in the test with SK-OV-3 ovarian; 96% in the test on IGROV1 ovarian; 98.6% in the test on OVCAR-3 ovarian; 106% in the test on HS 578T breast. For the same compound, the growth in the test on NCI/ADR-RES ovarian was 108%.

`CCOc1ccc(NC2=C(Cl)C(=O)c3ccccc3C2=O)cc1`: the growth in the test on SK-MEL-2 melanoma is 88.2%; with EKVX NSCLC, 87.2%; in the test on SN12C renal, 61%; in the test on UO-31 renal, 77.9%; in the test with TK-10 renal, 136%; in the test with A498 renal it was 80.8%. For the same compound, the growth is 33.3% in the test on CCRF-CEM leukemia; 75.7% in the test on MOLT-4 leukemia; -6.21% (active) in the test with SR leukemia; 62.7% in the test on OVCAR-8 ovarian; 110% in the test on OVCAR-5 ovarian; 91.9% with OVCAR-4 ovarian. Further, the growth with SK-OV-3 ovarian is 92.1%; in the test on IGROV1 ovarian, 0.21% (active); in the test with OVCAR-3 ovarian, 43.5%; in the test with HS 578T breast it was 95.4%; with NCI/ADR-RES ovarian it was 98.5%.

For the compound `O=C(Nc1ccc(-n2cc(-c3ccncc3)c(-c3ccc(O)c(Cl)c3)n2)cc1)c1ccc(Cl)c(C(F)(F)F)c1`, the growth was -0.332% (active) in the test with SK-MEL-2 melanoma; 31.8% in the test with EKVX NSCLC; 45.2% in the test on SN12C renal; 18.4% with UO-31 renal; 17.4% in the test with ACHN renal; 20.5% in the test on CAKI-1 renal. In addition, the growth is 77.7% in the test on A498 renal; 16.2% in the test with CCRF-CEM leukemia; 16.8% in the test on MOLT-4 leukemia; 8.48% (active) in the test with SR leukemia; -26.9% (active) in the test on RPMI-8226 leukemia; 17.8% in the test with OVCAR-8 ovarian. Also, the growth in the test on OVCAR-5 ovarian is 61.6%; with OVCAR-4 ovarian, 62.6%; in the test on SK-OV-3 ovarian, 56%; with IGROV1 ovarian, 52.9%; in the test with OVCAR-3 ovarian it was 4.18% (active); in the test with NCI/ADR-RES ovarian, 18.5%.

Turning to `COc1ccc(-c2nn(-c3ccc(NC(=O)c4ccc(Cl)c(C(F)(F)F)c4)cc3)cc2-c2ccncc2)cc1Cl`, the growth in the test on SK-MEL-2 melanoma was 4.6% (active); with EKVX NSCLC, 34.8%; in the test with SN12C renal, 44.3%; with UO-31 renal it was -26.8% (active); with ACHN renal, 27.3%; with CAKI-1 renal, -33.6% (active). In addition, the growth in the test on A498 renal is -5.21% (active); in the test on CCRF-CEM leukemia it was 23.4%; with MOLT-4 leukemia, 1.35% (active); with SR leukemia, 7.78% (active); with RPMI-8226 leukemia it was -38.2% (active); in the test on OVCAR-8 ovarian, 46.5%. Also, the growth in the test with OVCAR-5 ovarian is 46.5%; with OVCAR-4 ovarian it was 93.9%; in the test with SK-OV-3 ovarian, 58.1%; in the test with IGROV1 ovarian, 44.8%; in the test on OVCAR-3 ovarian, 24%; with NCI/ADR-RES ovarian it was 35.7%.

For `O=C(Nc1ccc(-n2cc(-c3ccncc3)c(-c3ccc(O)c(Cl)c3)n2)cc1)Nc1cccc(Cl)c1Cl`, the growth with SK-MEL-2 melanoma was 66.8%; with EKVX NSCLC, 44.9%; in the test on SN12C renal, 83.1%; in the test on UO-31 renal it was 57.2%; in the test with ACHN renal, 47.8%; in the test on CAKI-1 renal it was 67.3%. The growth with A498 renal was 68.7%; with CCRF-CEM leukemia, 38.2%; in the test with MOLT-4 leukemia it was 39.1%; with SR leukemia it was 74%; with RPMI-8226 leukemia, 12.7%; with OVCAR-8 ovarian, 62%. Also, the growth in the test with OVCAR-5 ovarian was 101%; in the test on OVCAR-4 ovarian, 78.7%; with SK-OV-3 ovarian, 81.7%; in the test with IGROV1 ovarian, 77.9%; in the test on OVCAR-3 ovarian, 55.3%; in the test with NCI/ADR-RES ovarian, 66.7%.

As for `CN(C)c1ccc(/C=c2\s/c(=C\C(=O)C(C)(C)C)[nH]c2=O)cc1`, the growth with SK-MEL-2 melanoma was 102%; in the test on EKVX NSCLC it was 93.9%; in the test on SN12C renal, 99%; in the test with UO-31 renal, 92.5%; with ACHN renal, 100%; in the test with CAKI-1 renal, 97.8%. In addition, the growth with A498 renal was 105%; in the test with CCRF-CEM leukemia it was 101%; with MOLT-4 leukemia, 133%; in the test with SR leukemia it was 92.1%; in the test with RPMI-8226 leukemia it was 104%; with OVCAR-8 ovarian, 102%. For the same compound, the growth with OVCAR-5 ovarian is 99.7%; with OVCAR-4 ovarian, 85.3%; in the test on SK-OV-3 ovarian, 100%; with IGROV1 ovarian, 88.5%; with OVCAR-3 ovarian it was 102%; in the test with HS 578T breast it was 103%. In addition, the growth in the test with NCI/ADR-RES ovarian was 103%.

Consider `O=C(Nc1ccc(-n2ccc3c(NC(=O)c4ccccc4)ncnc32)cc1)Nc1cccc(Cl)c1Cl`, for which the growth with SK-MEL-2 melanoma was -39.1% (active); with EKVX NSCLC, -5.65% (active); with SN12C renal, -31.9% (active); in the test on UO-31 renal it was -80.4% (active); in the test with ACHN renal, -20.4% (active); in the test with CAKI-1 renal it was -26% (active). The growth with A498 renal is 12%; with CCRF-CEM leukemia, 16.5%; with MOLT-4 leukemia, 25.5%; with SR leukemia, 21.8%; in the test with RPMI-8226 leukemia it was 10.2%; with OVCAR-8 ovarian, 13.4%. For the same compound, the growth in the test on OVCAR-5 ovarian is 17.5%; in the test on OVCAR-4 ovarian it was -74.3% (active); in the test with SK-OV-3 ovarian, -14.8% (active); with IGROV1 ovarian, -3.19% (active); in the test with OVCAR-3 ovarian it was -41.7% (active); in the test with NCI/ADR-RES ovarian it was 4.77% (active).
